In the antibiotic and cytotoxicity screens of Wong et al. (2023) one finds cytotoxicity call data, which are given here for 38 molecules.

The campaign covered roughly 39,000 compounds. About 1,500 (3.8%) were called active. The sample holds actives, similar compounds and a random draw of the others, so the mix is not that of the screen.

In the experiment the test system is HSkMC (human skeletal muscle cells). The experiment can be described thus: cytotoxicity call (relative viability < 0.9). As to conditions: 10 µM.
Take `COc1ccc(C[C@H]2c3cc(OC)c(OC)cc3CC[N@+]2(C)CCC(=O)OCCCCCOC(=O)CC[N@+]2(C)CCc3cc(OC)c(OC)cc3[C@@H]2Cc2ccc(OC)c(OC)c2)cc1OC`: the cytotoxicity call was “inactive”.
On to `CCC1OC(=O)C(C)C(=O)C(C)C(OC2OC(C)CC(N(C)C)C2O)C(C)(OC)CC(C)C(=O)C(C)C2N(CCCCn3cnc(-c4cccnc4)c3)C(=O)OC12C` (stereo unspecified), for which the cytotoxicity call is “inactive”.
To `CCC(=O)Nc1ccc2c(c1)OC[C@@H](C)N(C(=O)CN1CCOCC1)C[C@@H](C)[C@@H](OC)CN(C)C2=O` belongs “inactive”; to `C[C@@H]1CN([C@@H](C)CO)C(=O)c2cc(NC(=O)Cc3cn(C)c4ccccc34)ccc2O[C@H]1CN(C)Cc1ccc(C(=O)Nc2ccccc2N)cc1`, “inactive”; to `COc1ccc(NC(=O)N(C)C[C@H]2Oc3ccc(NS(=O)(=O)c4c(C)noc4C)cc3C(=O)N([C@H](C)CO)C[C@H]2C)cc1`, “inactive”.
As for `CSC1=NN(C)c2cnn(C)c(=O)c2S1`, the entry is “inactive”; as for `O=C(C[C@@H]1CC[C@H]2NC[C@H](O)COC[C@@H]2O1)NCCN1CCCC1`, “inactive”.
As for `C[C@@H]1CCCCO[C@H](CN(C)C(=O)Nc2ccccc2)[C@@H](C)CN([C@@H](C)CO)C(=O)c2cc(NC(=O)Cc3ccccc3)ccc2O1`, the entry is “inactive”.
Regarding `O=C(C[C@@H]1CC=CC[C@H](NC(=O)OCC2c3ccccc3-c3ccccc32)C(=O)O[C@@H](c2ccccc2)CNC1=O)N[C@@H](CO)Cc1ccccc1`, the cytotoxicity call was “active”.
Turning to `NC(=O)N1CCc2n[nH]c(C(=O)N3CCOCC3)c2C1`, the cytotoxicity call was “inactive”.
As for `Cc1ccc(S(=O)(=O)Nc2ccc3c(c2)C(=O)N([C@@H](C)CO)C[C@@H](C)[C@@H](CN(C)Cc2ccc(C(F)(F)F)cc2)O3)cc1`, the cytotoxicity call is “inactive”.
As for `COc1ccc(S(=O)(=O)Nc2ccc3c(c2)CC(=O)N([C@H](C)CO)C[C@@H](C)[C@@H](CN(C)Cc2ccc(Oc4ccccc4)cc2)O3)cc1`, the entry is “active”; as for `C[C@H](CO)N1C[C@H](C)[C@@H](CN(C)Cc2ccc(Cl)c(Cl)c2)Oc2ccc(NC(=O)NC3CCCCC3)cc2CC1=O`, “inactive”; as for `C[C@H](CO)N1C[C@H](C)[C@@H](CN(C)Cc2ccc(C(F)(F)F)cc2)Oc2c(NS(=O)(=O)c3ccc(Cl)cc3)cccc2C1=O`, “inactive”.
To `C[C@@H]1CN([C@@H](C)CO)C(=O)c2cc(NC(=O)Nc3ccc4c(c3)OCO4)ccc2O[C@@H]1CN(C)Cc1ccc(C(F)(F)F)cc1` belongs “inactive”.
As for `C[C@@H]1CN([C@H](C)CO)C(=O)c2c(c3ccccc3n2C)-c2ccccc2CO[C@@H]1CN(C)C(=O)Nc1ccc(-c2ccccc2)cc1`, the entry is “inactive”; as for `C[C@@H]1CCCCO[C@H](CN(C)Cc2ccc3c(c2)OCO3)[C@@H](C)CN([C@H](C)CO)C(=O)c2cc(NC(=O)Nc3cccc4ccccc34)ccc2O1`, “inactive”; as for `Cc1ccc(OCCn2c(CC(C)(C)C)nc3ccccc32)cc1`, “inactive”.
For the molecule `C[C@@H]1CN([C@@H](C)CO)C(=O)c2cc(NC(=O)Nc3cccc4ccccc34)ccc2O[C@H]1CN(C)Cc1ccc(-c2ccccc2)cc1`, the cytotoxicity call was “inactive”.
To `O=C(N[C@H](c1ccc(F)cc1)c1ccc2ccccc2n1)C1CCN(Cc2cccc(C(F)(F)F)c2)CC1` belongs “active”; to `Cn1cc(C(F)(F)F)ccc1=S`, “inactive”; to `Cc1noc(C)c1NC(=O)Nc1ccc2c(c1)CC(=O)N([C@@H](C)CO)C[C@@H](C)[C@@H](CN(C)Cc1ccc(-c3ccccc3)cc1)O2`, “inactive”.
With `C[C@@H]1CN([C@@H](C)CO)C(=O)c2cccc(NC(=O)Nc3ccc(C(F)(F)F)cc3)c2O[C@H]1CN(C)S(=O)(=O)c1ccc(Cl)cc1`, the cytotoxicity call was “inactive”.
As for `C[C@@H]1CN([C@H](C)CO)C(=O)Cc2cc(NC(=O)CCCCCC(=O)Nc3ccccc3N)ccc2O[C@@H]1CN(C)Cc1ccc(C(F)(F)F)cc1`, the entry is “active”; as for `COc1ccc(NC(=O)Nc2cccc3c2O[C@H](CN(C)Cc2ccc(-c4ccccc4)cc2)[C@H](C)CN([C@H](C)CO)C3=O)cc1`, “active”.
On to `N#Cc1cc(F)cc(Oc2ccc(S(=O)(=O)C(F)F)c3c2CC(F)(F)[C@@H]3O)c1.N#Cc1cc(F)cc(Oc2ccc(S(=O)(=O)C(F)F)c3c2CC(F)(F)[C@H]3O)c1`, for which the cytotoxicity call is “inactive”.
Consider `C[C@H](CO)N1C[C@H](C)[C@H](CN(C)C(=O)C2CC2)Oc2ncc(-c3ccc(C(=O)N(C)C)cc3)cc2C1=O`, for which the cytotoxicity call is “inactive”.
To `C[C@H]1CCCCO[C@@H](CN(C)Cc2ccc(C(=O)O)cc2)[C@@H](C)CN([C@@H](C)CO)C(=O)c2cc(NC(=O)Nc3cccc4ccccc34)ccc2O1` belongs “inactive”; to `COc1ccc(-c2cnc3c(c2)C(=O)N([C@H](C)CO)C[C@@H](C)[C@H](CN(C)C(=O)Cc2ccncc2)O3)cc1`, “inactive”; to `COc1ccc(C#Cc2cnc3c(c2)C(=O)N([C@H](C)CO)C[C@H](C)[C@H](CN(C)CC2CCOCC2)O3)cc1`, “inactive”.
To `COc1ccc(-c2cnc3c(c2)C(=O)N([C@H](C)CO)C[C@@H](C)[C@H](CN(C)C(=O)Cc2cccnc2)O3)cc1` belongs “inactive”; to `COc1ccc(NC(=O)Nc2cccc3c2O[C@@H](CN(C)Cc2ccc(Cl)c(Cl)c2)[C@@H](C)CN([C@H](C)CO)C3=O)cc1`, “inactive”; to `C[C@@H]1CN([C@@H](C)CO)C(=O)c2cc(NC(=O)NC3CCCCC3)ccc2O[C@@H]1CN(C)Cc1ccc(-c2ccccc2)cc1`, “active”.
As for `COCCNCc1ccc(-c2cc3nccc(Oc4ccc(NC(=S)NC(=O)Cc5ccc(F)cc5)cc4F)c3s2)nc1`, the cytotoxicity call is “active”.
To `N#C[C@H]1N[C@@H](CO)[C@@H]1c1ccccc1` belongs “inactive”.
To `Cc1noc(C)c1NC(=O)N(C)C[C@@H]1OCCCC[C@H](C)Oc2ccc(NC(=O)C3CCCCC3)cc2C(=O)N([C@@H](C)CO)C[C@@H]1C` belongs “inactive”.
Regarding `CC(C)NC(=O)Nc1ccc2c(c1)CC(=O)N([C@@H](C)CO)C[C@H](C)[C@@H](CN(C)S(=O)(=O)c1ccc(Cl)cc1)O2`, the cytotoxicity call was “inactive”.
As for `Cn1cnc(S(=O)(=O)N2C[C@@H](O)COC[C@H]3O[C@@H](CC(=O)NC4CCCC4)CC[C@@H]32)c1`, the entry is “inactive”.
